Screens: PubChem, National Center for Advancing Translational Sciences (NCATS)
RXFP1 ag = activates the human relaxin receptor RXFP1. HEK293T-RXFP1 cAMP TR-FRET, 30 min; response scale: percent of porcine relaxin response, buffer zero. 370,000 tested, 0.3% active. Potency, µM (doses to about 57.5 µM), for inactives: top-dose activation, actives largely listed as activators. Q9HBX9. AID 2676; active = well fitted activation curve with a large enough effect; inconclusive = small, poorly fitted or top-dose-only effect; also: potency is read from the fitted curve at half-maximal effect; % is scaled to controls: 0 for no effect and ±100 for the full control effect; nearly all actives have a fitted effect of over 60% in size
Target sequence (Q9HBX9 whole entry, looked up): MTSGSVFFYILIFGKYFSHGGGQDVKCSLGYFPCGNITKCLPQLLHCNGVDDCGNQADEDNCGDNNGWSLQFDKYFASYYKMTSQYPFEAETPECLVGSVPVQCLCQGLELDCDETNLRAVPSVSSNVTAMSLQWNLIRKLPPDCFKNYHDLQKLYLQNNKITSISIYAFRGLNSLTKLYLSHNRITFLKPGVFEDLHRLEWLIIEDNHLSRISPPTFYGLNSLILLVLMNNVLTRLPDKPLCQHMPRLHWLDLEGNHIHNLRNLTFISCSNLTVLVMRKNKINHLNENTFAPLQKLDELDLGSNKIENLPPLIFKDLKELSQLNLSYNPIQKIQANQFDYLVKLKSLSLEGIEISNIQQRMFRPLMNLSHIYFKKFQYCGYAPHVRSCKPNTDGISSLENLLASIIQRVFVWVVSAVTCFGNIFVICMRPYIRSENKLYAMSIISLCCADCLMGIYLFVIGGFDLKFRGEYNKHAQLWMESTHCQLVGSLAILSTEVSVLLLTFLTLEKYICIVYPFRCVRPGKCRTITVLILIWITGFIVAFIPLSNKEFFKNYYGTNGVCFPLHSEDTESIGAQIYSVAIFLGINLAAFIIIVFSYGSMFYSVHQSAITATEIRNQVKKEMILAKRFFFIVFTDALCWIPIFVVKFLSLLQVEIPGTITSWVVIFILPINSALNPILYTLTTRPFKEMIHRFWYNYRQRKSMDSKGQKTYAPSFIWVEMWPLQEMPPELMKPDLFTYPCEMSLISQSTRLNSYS
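HEK293T cells stably expressing RXFP1 were pretreated with the PDE4 inhibitor Ro 20174, exposed to compounds for 30 min at 37C, lysed, and cAMP was read by TR-FRET. Data normalized to buffer (basal) and 29 nM porcine relaxin (100%).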
pAkt inh = Akt phosphorylation inhibition | Neuro2A IGF-stimulated pAkt S473 HTRF, 20 min; stronger effect = lower value | activity change, % for hits at 50 µM | 360,000 tested, 0.32% active | AID 651550; in the data active = activity change below about -80%; inconclusive = mostly about -51% to -80%; also: % is scaled to controls: 0 for no effect and ±100 for the full control effect
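Single-point screen (50 µM final compound) in Neuro2A cells stimulated 20 min with 6 nM IGF at 37 deg C. After lysis, Ser473-phosphorylated Akt read by HTRF (ex 330 nm, em 615/665 nm) as the 665/615 ratio.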
RXFP1 antag = antagonists of human relaxin receptor RXFP1; HEK293-RXFP1, relaxin-stimulated cAMP HTRF, 30 min; stronger effect = lower value; activity change, negative = inhibition, % at 57.5 µM; 350,000 tested, 0.59% active; AID 1259400;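 active = activity change of -60% or lower, but not beyond a set lower limit; inconclusive = change between -60% and -40%, or beyond the set limit; inactive = change above -40%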; also: % is scaled to controls: 0 for no effect and ±100 for the full control effect
gsp antag = antagonizes gsp, the McCune-Albright syndrome mutation; gsp-mutant cells, cAMP HTRF, 30 min; Potency, µM (doses to about 76.9 µM), inactives show at the highest dose activity change, negative = inhibition, actives largely listed as inhibitors; 340,000 tested, 0.4% active; calls by dose curve; cell line not stated here;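 also: intracellular cAMP measured with PDE inhibitor Ro 20-1724 present during compound exposure; potency is read from the fitted curve at half-maximal effect; % is scaled to controls: 0 for no effect and ±100 for the full control effect; nearly all actives have a fitted effect of over 65% in size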
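HTRF cAMP read-out (cAMP-d2 plus anti-cAMP antibody-K in lysis buffer, 30 min RT). Before lysis, cells are exposed to compounds with […] for 30 min at 37C in DPBS containing Ca/Mg, BSA and Tween 20.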
gsp agonist = activates gsp, the McCune-Albright syndrome mutation; gsp mutant cells, cAMP HTRF, 30 min; Potency, µM (doses to about 76.9 µM), inactives show at the highest dose activation (cAMP increase), usual class: activators; 340,000 tested, 0.13% active; AID 624287; active = well fitted activation curve with a large enough effect; inconclusive = small, poorly fitted or top-dose-only effect, or another doubt; inactive = no such curve, though single readings can be large or run the other way; cell line not stated here;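 also: phosphodiesterase inhibitor Ro 20-1724 added with compounds to block cAMP breakdown; potency is read from the fitted curve at half-maximal effect; nearly all actives have a fitted effect of over 60% in size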
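Cells stably selected in G418 were plated at 2000/well, grown 16-24 hr, then given compounds in DMSO with the PDE inhibitor […] (300 uM solution added) for 30 min at 37C; cAMP was read by HTRF.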
The depositor's hits bear a star; i = inactive; u = inconclusive; x = no result shown; [ ] = dose if it differs, or a comment. Hits are enriched below; roughly 1.3% of the tested compounds scored in any of these assays.

SMILES	RXFP1 ag	pAkt inh	RXFP1 antag	gsp antag	gsp agonist
CCOC(=O)c1ccccc1NC(=O)c1c(O)c2ccccc2n(CC)c1=O	0%	i	-14	6%[15.4 µM]	10%
CCC(C)S(=O)(=O)c1oc(-c2ccc(F)cc2)nc1S(=O)(=O)c1ccc(F)cc1 (stereo not given)	2%	x	u	x	x
N/C(Cc1ccc(Cl)c(Cl)c1)=N\OC(=O)c1cccs1	0%	i	-6	-21%	-26%
CCCNC(=O)CCC(=O)N1Cc2cccc(OC)c2Oc2ncccc21	1%	x	5	x	x
COc1cc(C2NC(=O)N(C)C3=C2C(=O)N(c2ccccc2)C3)ccc1O (stereo not given)	0%	x	x	x	x
O=C(N/N=C\c1ccncc1)c1ccccc1O	2%	i	-1	4%	-11%[15.4 µM]
COc1ccc(-c2onc(C)c2C)cc1S(=O)(=O)N1CCc2ccccc21	1%	x	-10	x	x
CCCOC(=O)c1c(-c2ccccc2)c(-c2ccccc2)nn(C)c1=O	2%	x	-65*	x	x
CC1=C(C(N)=O)C(c2cccc(C)c2)n2nc(-c3cccc(C)c3)nc2N1 (stereo not given)	3%	x	-9	x	x
CN(C)c1ccc(-c2nc3cc(N)ccc3o2)cc1	28µM*	i	19	12%	20µM*
COc1ccc2[nH]c3c(=O)n(Cc4ccc(C(=O)NCC5CCCO5)cc4)c(=S)[nH]c3c2c1 (stereo not given)	8%	i	-89*	-6%	2%
COC(=O)c1cc(Nc2nc3ccccc3nc2NS(=O)(=O)c2ccc(C)cc2)ccc1Cl	1%	x	x	x	x
Cc1ccc(S(=O)(=O)Nc2ccccc2-c2ccccc2NS(=O)(=O)c2ccc(C)cc2)cc1	-4%	i	-16	40µM*	-3%
CN1CCN(C(=O)CCN2C(=O)c3ccccc3C2=O)CC1	-4%	i	-4	10%	-72%
CC(=O)Nc1ccccc1-c1nn[nH]n1	1%	-101%*	8	1%	-2%
C(=N\n1cnnc1)/c1ccc(OCc2cccc3ccccc23)cc1	0%	-134%*	-34	-1%	-9%
CCOc1ccc(NC(=O)CSc2cn(CC(=O)N3CCOCC3)c3ccccc23)cc1	0%	x	-14	x	x
COc1ccccc1C1/C(=C(\O)c2ccc3c(c2)OCCO3)C(=O)C(=O)N1CCCN(C)C (stereo not given)	2%	x	x	x	x
Cc1ccc2[nH]nc(C(=O)N3CCCC(C(=O)c4ccc(Cl)cc4)C3)c2c1 (stereo not given)	0%	i	-19	14µM*	-13%[15.4 µM]
Cc1ccc(/C=C(\C#N)C(=O)NC(C)C)o1	0%	i	-4	3%	-2%
COc1ccc(CCNC(=O)C2CCN(S(=O)(=O)N3CCC4(CC3)OCCO4)CC2)cc1OC	0%	i	-1	0%	-22%
COc1ccc(CC(=O)NNC(=O)c2cnccn2)cc1	1%	i	8	3%	1%
Cc1sc2nc(SCC(=O)NCc3ccco3)n(C)c(=O)c2c1C	4%	i	7	1%	-29%
COc1ccccc1-c1nc(-c2ccc(C)nc2OC)no1	0%	-109%*	10	-7%	17%
O=C(Nc1ccccc1C(=O)Nc1ccccc1C(=O)O)c1ccccc1	5%	i	-6	u	9%[15.4 µM]
SMILES	RXFP1 ag	pAkt inh	RXFP1 antag	gsp antag	gsp agonist
CCOC(=O)C1C(=O)CC(C)(O)C(C(=O)OCC)C1c1cccs1 (stereo not given)	2%	-109%*	-10	-3%	-40%
S=c1[nH]nc(-c2ccccc2)n1CC1CCCO1 (stereo not given)	2%	-99%*	-12	-3%	5%
Cc1cc(C)cc(N2C(=O)CCSC23C(=O)N(Cc2ccccc2)c2ccccc23)c1 (stereo not given)	-4%	x	-10	x	x
Cc1cc(N/N=C/c2ccc(O)c(C)c2O)nc(-c2ccccc2O)n1	0%	i	-72*	-21%	u
CCCCS(=O)(=O)c1oc(-c2cccs2)nc1S(=O)(=O)c1ccc(F)cc1	1%	x	-76*	x	x
Cc1cc(C)nc(SCCCn2c(=O)[nH]c3ccccc32)n1	2%	-125%*	-5	-14%	10%
O=C(CN1CCN(c2cccc(C(F)(F)F)c2)CC1)Nc1cccc(C(F)(F)F)c1	0%	i	-7	-1%	-2%
COc1ccccc1CNc1nc(-c2ccco2)nn1C(=O)c1ccccc1[N+](=O)[O-]	-1%	x	-11	x	x
O=C(Nc1cccc2ncccc12)c1cccc(F)c1	-2%	-107%*	-7	13%	6%
CCN(CC)S(=O)(=O)c1cccc(N=Nc2c(O)c3ccccc3oc2=O)c1	16µM*	i	-3	3%	u
Cc1cccc(C(=O)Nc2nc3c(s2)CCCC3)c1	2%	x	-87*	x	x
CC(C)(C)c1ccc(OCC(=O)N(Cc2ccco2)Cc2ccccc2F)cc1	-4%	x	-95*	x	x
CC(N)=Nc1ccc([N+](=O)[O-])cc1	-2%	i	3	14%	30%
CCOC(=O)N1CCN(Cc2ccccn2)CC1	0%	-105%*	-9	15%	8%
CCNc1nc(N)nc(Oc2ccc(OCC(=O)OC)nn2)n1	0%	x	-7	x	x
COc1ccc(C2C3=C(CC(C)(C)CC3=O)Nc3c2c(=O)[nH]c(=O)n3Cc2ccccc2)cc1 (stereo not given)	-2%	-102%*	-23	-3%	14%
CCc1nc(Nc2ccc(F)c(Cl)c2)c2c3c(sc2n1)CCCC3	3%	x	x	x	x
CC(=O)NCCNC(=O)c1ccc2c(=O)n(CCc3ccccc3)c(=O)[nH]c2c1	16%	x	x	x	x
Fc1ccc(-c2cc(-c3nc(-c4ccccc4)no3)[nH]n2)cc1	-2%	x	-5	x	x
CCOC(=O)c1cnc2c(OC)cccc2c1N1CCN(c2ccccc2OC)CC1	1%	i	-21	-10%	7%
CC1CCCN(Cc2cnc(Cl)s2)C1 (stereo not given)	0%	-108%*	2	2%	15%
Cc1ccn2c(-c3csc(NCc4ccccc4)n3)c(C)nc2c1	1%	i	-25	40µM*	-40%
CN(C)CCNCc1ccc(OC2CCCC2)cc1	6%	-114%*	2	2%	9%
CCn1c2ccccc2c2cc(CN3CCN(Cc4cc(OC)c(O)c(OC)c4)CC3)ccc21	3%	x	-67*	x	x
COc1ccccc1OCC(=O)N(Cc1ccco1)Cc1ccccc1F	-2%	x	-62*	x	x
CCCCOC(=O)c1ccc(NC(=O)c2csnn2)cc1	0%	x	-1	x	x
Cc1ccc(CNC(=O)CSc2ncc3c(n2)-c2ccc(Cl)cc2N(Cc2ccccc2)S3(=O)=O)cc1	28µM*	x	x	x	x
